An excerpt weighted towards active compounds, which were near 12% of everything screened.
PLK1 PBD block – blocks phosphopeptide binding to human PLK1 polo-box domain; Potency, µM, without a hit: max response, negative = inhibition, hits mostly inhibitors; P53350; Plk1 PBD binding of FITC phosphopeptide, fluorescence polarization; actives 2.8% (n = 360,000); also: series mostly up to about 57 µM; % is scaled to controls: 0 for no effect and ±100 for the full control effect; nearly all actives have a fitted effect of over 65% in size
Sfp PPTase inh – inhibitors of Bacillus subtilis Sfp phosphopantetheinyl transferase | Biochemical Sfp PPTase activity, qHTS | Potency, µM, for inactives: largest response in the series, negative = inhibition, usual class: inhibitors | actives 3.5% (n = 310,000) | Q9F4F7;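 also: the enzyme is Sfp with the accession as filed and its product quenches rhodamine fluorescence; 0% = enzyme reaction without inhibitor and -100% = no enzyme wells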
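Fluorescence-quenching assay: 15 nM Sfp-PPTase preincubated 15 min at room temperature with compound, then 5 uM rhodamine-CoA and 12.5 uM BHQ-2-labelled YbbR peptide added. Fluorescence (ex 525/em 598 nm) read at start and after 30 min; difference gives rate.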
BAZ2B inh – blocks human BAZ2B | actives 4.4% (n = 360,000) | Potency, µM (doses to about 114 µM), for the others: top-dose activity change, negative = inhibition, most hits filed as inhibitors | AlphaScreen BAZ2B-H3K14Ac peptide displacement | AID 504333; also: % is scaled to controls: 0 for no effect and ±100 for the full control effect; nearly all actives have a fitted effect of over 60% in size
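Protein-peptide AlphaScreen: BAZ2B 50 nM, b-H3K14Ac 50 nM, 1x PBS pH 7.4 + 0.01% Tween-20. Preincubation 30 min RT; cpd 30 min RT (top 110 uM); beads 20 min RT, light-protected.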
G9a inh – G9a (human) methyltransferase inhibition. Potency, µM (titrated, usually from 102 µM), without a hit: at the highest dose activity, negative = inhibition, most hits filed as inhibitors. actives 8.8% (n = 350,000). G9a H3K9 monomethylation, AlphaScreen, 2 h. Q96KQ7; also: % is scaled to controls: 0 for no effect and ±100 for the full control effect; nearly all actives have a fitted effect of over 75% in size
Target sequence (Q96KQ7 913-1193 limits assumed): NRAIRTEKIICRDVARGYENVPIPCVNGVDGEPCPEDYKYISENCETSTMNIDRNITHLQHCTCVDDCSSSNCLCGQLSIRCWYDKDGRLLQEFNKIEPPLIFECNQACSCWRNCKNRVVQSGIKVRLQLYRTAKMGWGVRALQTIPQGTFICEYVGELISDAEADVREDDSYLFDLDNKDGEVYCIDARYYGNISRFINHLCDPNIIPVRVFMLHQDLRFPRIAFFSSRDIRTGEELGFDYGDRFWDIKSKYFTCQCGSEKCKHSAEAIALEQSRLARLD
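Readings reflect AlphaScreen signal from monomethyl-H3K9 antibody detection. HMT at 20 nM; substrate b-H3K9 500 nM; cofactor SAM 20 uM; 2 h RT reaction; compounds tested as titrations in qHTS with 15 min preincubation.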
HP1b binding inh – HP1-beta chromodomain-methylated histone interaction inhibition; P83916; AlphaScreen HP1-beta / biotin-H3K9me3 peptide binding; Potency, µM (titrated, usually from 114 µM), inactives show top-dose activity change, negative = inhibition, usual class: inhibitors; actives 0.56% (n = 390,000); also: nearly all actives have a fitted effect of over 70% in size
Target sequence (P83916 whole entry, looked up): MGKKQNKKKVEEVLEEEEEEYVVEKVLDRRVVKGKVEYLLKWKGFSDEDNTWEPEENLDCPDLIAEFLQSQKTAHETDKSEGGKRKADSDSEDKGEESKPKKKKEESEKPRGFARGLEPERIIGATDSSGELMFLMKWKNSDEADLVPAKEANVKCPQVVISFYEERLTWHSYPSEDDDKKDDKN
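AlphaScreen: HP1-beta (50 nM) preformed 30 min with biotin-H3(1-18)K9me3 peptide (50 nM) in PBS pH 7.4, 0.01% Tween-20. Compound added for 30 min at RT, then streptavidin donor/nickel chelate acceptor beads (10 ug/mL) for 30 min.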
JMJD2A Tudor inh – inhibitors of human JMJD2A Tudor domain | AlphaScreen JMJD2A-Tudor / H3K4me3 peptide binding | Potency, µM (doses to about 114 µM), for the others: at the top dose activity change, negative = inhibition, actives largely listed as inhibitors | actives 4.4% (n = 390,000) | AID 504339; also: % is scaled to controls: 0 for no effect and ±100 for the full control effect; nearly all actives have a fitted effect of over 50% in size
An asterisk follows results filed as active; ? = inconclusive; . = not tested or not shown; [ ] = another dose, or the depositor's remark. Calls follow the shape of the dose curve; as a rule, active = well fitted curve in the direction sought with a large enough effect; inconclusive = small, poorly fitted or top-dose-only effect, or another doubt; inactive = no such curve, though single readings can be large; an effect the other way counts as inactive or inconclusive. Potency is read from the fitted curve at half-maximal effect.

SMILES | PLK1 PBD block | Sfp PPTase inh | BAZ2B inh | G9a inh | HP1b binding inh | JMJD2A Tudor inh
CCN1C(=O)/C(=C\C(=O)c2cccs2)c2cc(Br)ccc21 | 5.3µM* | 20µM* | 16µM* | ? | 22µM* | 28µM*
CCNC(=S)NNC(=O)c1ccccn1 | -4% | -9% | 3.2µM* | -11% | 37% | 25µM*
O=C(COC(=O)c1ccc(S(=O)(=O)N2CCCC2)cc1)Nc1ccc(N2CCOCC2)cc1 | 9.5µM* | -12% | -24% | 30%[59 µM] | ? | -26%[11.4 µM]
COC(=O)c1ccc(C)c(-n2c(=O)n(Cc3ccccc3)c(=O)c3[nH]cnc32)c1 | -4% | -19% | -13% | ? | 31% | -3%
Cc1nn(S(=O)(=O)c2ccc(Br)cc2)c(C)c1S(=O)(=O)N1CCOCC1 | -10% | 15% | ? | 40µM* | 38% | -10%
Cc1nn(-c2ccccn2)c2c1C(c1c(F)cccc1Cl)C1=C(N2)c2ccccc2C1=O (stereo unspecified) | . | -27% | 8.9µM* | ? | . | .
Nn1c(Cc2ccccc2F)nnc1SCn1nnc2ccccc2c1=O | ? | 3% | 10% | 25µM* | 59% | -13%
Cc1ccc(S(=O)(=O)N/N=C2/CCCCC2C2CCCCC2)cc1[N+](=O)[O-] (stereo unspecified) | 24µM* | -7% | -2% | ? | ? | 28µM*
Cc1ccc(C2=NC3(CCCCC3)NC2=S)cc1 | -6% | 14% | -5% | 11%[59 µM] | 35% | 6%
CC(=O)c1ccc(N2CCN(C(=O)Cn3cnc(S(=O)(=O)N4CCCCC4)c3)CC2)cc1 | 27µM* | 26% | -35% | 12% | 21% | ?
O=C(/C=C/c1ccc([N+](=O)[O-])cc1)N1CCN(S(=O)(=O)c2ccccc2)CC1 | -10% | . | -9% | -5%[2.33 µM] | 3% | -18%
Nc1nc2ccc([N+](=O)[O-])cc2[nH]1 | -4% | 13% | -8% | 16% | 29% | -3%
Cc1cc(-c2nnc3sc(C4CCCCC4)nn23)n[nH]1 | 27µM* | 8% | -5% | -2% | ? | -28%[57.1 µM]
COc1ccc(-c2nc(CS(=O)CC(=O)NCCCN3CCCC(C)C3)c(C)o2)cc1OC (stereo unspecified) | 0% | 0% | 3% | . | 31% | -1%
O=C(NCc1ccco1)/C(=C/c1ccccc1)NC(=O)c1ccco1 | -8% | 15% | 3% | -6%[59 µM] | 2% | -10%
O=C(CC1C(=O)NCCN1CC(c1ccccc1)c1ccccc1)NC1CC1 (stereo unspecified) | -11% | -2% | -10% | 45µM* | 41% | 3%
COc1ccc(NC(=O)N2CC3(CCN(S(C)(=O)=O)CC3)C2)cc1 | . | -1% | . | 7%[12.7 µM] | . | .
Cc1cccc(NCc2ccc([N+](=O)[O-])s2)c1 | -6% | 6% | ? | 45µM* | -19% | ?
S=c1[nH]nc(-c2ccncc2)n1/N=C/c1cccc(Cl)c1 | -11% | -11% | -34% | 1µM* | 35% | 11µM*
COc1ccc2c(c1)cc1c(=O)n(CC(=O)NCCCc3ccccc3)nc(C)n12 | . | . | 6% | -6%[59 µM] | 30% | -14%
Cc1ccn2c(Nc3ccc4c(c3)OCO4)c(-c3ccc(C)o3)nc2c1 | . | . | -35% | 16µM* | 18% | ?
Cc1cc(C)c2c(NC(N)=S)n[nH]c2n1 | -1% | -19% | 0% | 25µM* | -1% | 32µM*
CC1CCc2c(cc(-c3ccccc3)n2-c2ccc(C(=O)NC(C)C)cc2)C1 (stereo unspecified) | . | . | -12% | 1%[59 µM] | 46% | ?
Cn1nc([N+](=O)[O-])nc1Oc1ccccc1F | 24µM* | 24% | -12% | 1%[12.7 µM] | 2% | ?
COc1ccc(C(=O)NC(=S)N(C)C2CCCCC2)cc1Br | -7% | 2% | ? | 16% | 9% | ?
COc1cc(F)ccc1S(=O)(=O)n1c(C)nc2ccccc21 | -13% | 0% | 5% | . | 41% | -7%
COc1cc(/C=N/n2c(C3CCCCC3)n[nH]c2=S)ccc1O | ? | ? | -14% | 3.5µM* | ? | 11µM*

Bioassay records deposited in PubChem by National Center for Advancing Translational Sciences (NCATS).
